Here are results for four molecules from PubChem BioAssay.

Several values for one entry are separate records, joined by “and”; a condition that tells them apart may be missing. Identical values can stand only once. Activity calls are given as the source filed them.

Experiment [1] has as its system Human papillomavirus type 1a protein E7 (residues 44-93). Nature of the experiment: small molecules binding HPV E7 44-93 – biochemical, small-molecule microarray, residues 44-93, 635 nm fluorescence, primary screen (AID 1108).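 Also: E7 fragment applied at 1 µg/mL in TBST for 1 h at 4 C; score combines spot fluorescence with its signal to noise ratio.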 The note with it: fluorescence 635 nm, higher = more signal.
A short description of experiment [2]: hepatitis C replication reporter changes, two-sided – Huh7 cells, luciferase reporter, HCV replication inhibitor project, primary screen (AID 1109).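 Also: huh7 hepatoma cells harbouring a luciferase neomycin HCV replicon reporter; luciferase luminescence as measure of HCV replicon replication; test concentration not given here.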 Particulars: Huh7 HCV replicon luciferase reporter, 48 h; higher = more signal. Background: A reporter such as luciferase makes a cellular process visible.
Experiment [3] addresses Left-right determination factor 2 (Homo sapiens) (UniProt O00292). Nature of the experiment: small molecules binding LEFTY2 protein – biochemical, small-molecule microarray, 635 nm fluorescence scan, primary screen (AID 1110). The note with it: higher = more signal.
For experiment [4], the target named is Calmodulin-1 (Homo sapiens) (UniProt P0DP23). Briefly: small molecules binding calmodulin-1 with EGTA – biochemical, small-molecule microarray, Cy5-labelled CALM1, profiling panel (AID 1111).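 Also: labelled calmodulin applied in Tris saline Tween buffer holding calcium plus EGTA and DTT.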 The note with it: Cy5-CALM1 binding fluorescence, higher = more signal.
The target is the same in experiment [5]. Briefly: small molecules binding Ca-loaded calmodulin-1 – biochemical, small-molecule microarray, Cy5-labelled CALM1, plus calcium, artefact control for SMM control-protein annotation, profiling panel (AID 1112).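 Also: score merges spot fluorescence with signal to noise from triplicate slides.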 The note with it: Cy5-CALM1 binding fluorescence, higher = more signal.
Experiment [6] is described as follows: probe aWnt5a binding to arrayed compounds – biochemical, biotinylated probe, 635/667 nm fluorescence, primary screen (AID 1113).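 Also: score merges 667 nm fluorescence intensity with signal-to-noise per printed feature.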 The note with it: small-molecule microarray, higher = more signal.
Experiment [7] can be described thus: probe aShh binding to arrayed compounds – biochemical, biotinylated probe, 635/667 nm fluorescence, primary screen (AID 1114).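 Also: probe is biotin-labelled aShh protein from a stem cell growth factor screen; measures binding of labelled protein to compounds printed on the slide; score merges feature fluorescence at 667 nm with signal-to-noise.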 The note with it: small-molecule microarray, higher = more signal.
The nature of experiment [8]: probe aNog binding to arrayed compounds – biochemical, biotinylated probe, 635/667 nm fluorescence, primary screen (AID 1115).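 Also: probe is biotinylated aNog protein used at 0.15 µg/mL for 1 h at 4 C; z-score combines 667 nm fluorescence of each spot with its signal to noise.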 The note with it: small-molecule microarray, higher = more signal.
For experiment [9], the target named is Torsin-1A-interacting protein 1 (Homo sapiens) (UniProt Q5JTV8). Briefly: compound microarray binding of lysate hLAP1 – cell lysate, small-molecule microarray, COS7 lysate, 635/667 nm fluorescence, primary screen (AID 1116). Particulars: 635 nm fluorescence, higher = more signal.
Torsin-1A-interacting protein 1 (Homo sapiens), sequence (Q5JTV8 whole entry, looked up): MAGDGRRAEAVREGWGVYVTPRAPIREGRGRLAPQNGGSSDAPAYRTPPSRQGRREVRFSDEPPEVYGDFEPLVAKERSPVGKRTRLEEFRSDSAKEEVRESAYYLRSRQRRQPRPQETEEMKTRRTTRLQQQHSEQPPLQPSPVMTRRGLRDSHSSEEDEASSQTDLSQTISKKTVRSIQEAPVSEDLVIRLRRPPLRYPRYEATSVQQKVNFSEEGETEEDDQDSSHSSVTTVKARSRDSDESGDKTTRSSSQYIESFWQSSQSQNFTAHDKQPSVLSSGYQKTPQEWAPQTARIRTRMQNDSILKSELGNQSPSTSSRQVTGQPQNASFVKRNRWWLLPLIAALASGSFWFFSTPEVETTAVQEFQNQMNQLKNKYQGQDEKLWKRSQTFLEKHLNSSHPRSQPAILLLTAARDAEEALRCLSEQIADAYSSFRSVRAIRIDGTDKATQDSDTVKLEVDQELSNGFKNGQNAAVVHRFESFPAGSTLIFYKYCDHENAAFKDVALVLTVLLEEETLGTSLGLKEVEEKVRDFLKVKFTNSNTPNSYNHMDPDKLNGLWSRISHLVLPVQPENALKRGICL
The target in experiment [10] is Alpha-bungarotoxin (Bungarus multicinctus) (UniProt P60615). Briefly: compounds binding labelled alpha-BTX control protein – biochemical, small-molecule microarray, Alexa647 label, 635/667 nm fluorescence, artefact control for SMM control protein annotation, profiling panel (AID 1117). Particulars: alpha-BTX-A647 binding fluorescence, higher = more signal.
Alpha-bungarotoxin (Bungarus multicinctus), sequence (P60615 whole entry, looked up): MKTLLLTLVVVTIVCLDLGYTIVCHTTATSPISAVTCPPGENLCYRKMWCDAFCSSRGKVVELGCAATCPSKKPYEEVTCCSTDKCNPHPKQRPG
Experiment [11] addresses Albumin (Bos taurus) (UniProt P02769). Nature of the experiment: compounds binding labelled BSA control protein – biochemical, small-molecule microarray, Alexa647 label, 635/667 nm fluorescence, artefact control for SMM control protein annotation, profiling panel (AID 1118).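 Also: score merges 667 nm emission intensity and signal-to-noise per printed compound spot.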 Particulars: BSA-A647 binding, fluorescence 635 nm, higher = more signal.
The nature of experiment [12]: probe aXIP binding to arrayed compounds – biochemical, NeuroSMM set, 635/667 nm fluorescence, primary screen (AID 1119).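 Also: probe is the protein aXip251-270 applied at 1 µg/mL to compound-printed slides; binding of probe to printed compounds measured as 667 nm fluorescence plus signal to noise.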 Particulars: small-molecule microarray, higher = more signal, called active from +8 up or from −8 down.
A short description of experiment [13]: probe aNOTCH3 binding on compound microarray – biochemical, small-molecule microarray, 635/667 nm fluorescence, primary screen (AID 1120).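 Also: probe is a biotin-tagged antibody raised against NOTCH3 rather than NOTCH3 protein; score merges spot fluorescence near 667 nm with spot signal to noise.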 The note with it: higher = more signal.
Experiment [14] is described as follows: probe aNOTCH2 binding on compound microarray – biochemical, small-molecule microarray, 635/667 nm fluorescence, primary screen (AID 1121).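 Also: score merges feature fluorescence read at 667 nm with its signal to noise.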 Particulars: higher = more signal.
The target of experiment [15] is Carbonic anhydrase 2 (Homo sapiens) (UniProt P00918). Nature of the experiment: compounds binding carbonic anhydrase 2 – biochemical, small-molecule microarray, Alexa647-labelled CAII, profiling panel (AID 1122). The note with it: CAII-A647 binding fluorescence, higher = more signal.
Experiment [16] can be described thus: COS7 lysate on small-molecule microarray, probe aHis, 635 nm (AID 1123).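 Also: z-score combines 667nm fluorescence intensity with signal-to-noise per printed compound spot.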 The note with it: COS7 cell lysate, fluorescence, higher = more signal.
The nature of experiment [17]: probe aLAP1 signal on lysate-treated microarray – cell lysate, small-molecule microarray, COS7 lysate, primary screen (AID 1124).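 Also: lysate comes from COS7 cells expressing LAP1 and is applied at 0.3 µg/mL; score merges spot fluorescence near 667 nm with signal-to-noise over triplicate slides.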 The note with it: probe aLAP1, fluorescence, higher = more signal.
Experiment [18] concerns Sam68 (KHDRBS1). Nature of the experiment: compounds binding KHDRBS1 protein – biochemical, small-molecule microarray, 635 nm fluorescence, primary screen (AID 1125).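 Also: score merges 667 nm channel intensity with signal to noise over triplicate slides.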 The note with it: higher = more signal.
Experiment [19] concerns Chordin-like protein 2 (CHRDL2). Briefly: compounds binding chordin-like 2 – biochemical, small-molecule microarray, 635 nm fluorescence, primary screen (AID 1126).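 Also: printed compound slides probed with Chrdl2 protein at 4 µg/mL for 1 h at 4 C; score merges 667 nm emission intensity with signal to noise over three replicate slides.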 The note with it: fluorescence 635 nm, higher = more signal.
Experiment [20] deals with Concanavalin-A (Canavalia ensiformis) (UniProt P02866). Nature of the experiment: compounds binding concanavalin A lectin – biochemical, small-molecule microarray, Alexa647 label, 635 nm, artefact control for SMM control protein annotation, primary screen (AID 1127).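 Also: z combines 667 nm emission intensity with signal-to-noise across three replicate slides.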 Particulars: ConA-A647 binding fluorescence, higher = more signal.
Concanavalin-A (Canavalia ensiformis), sequence (P02866 whole entry, looked up): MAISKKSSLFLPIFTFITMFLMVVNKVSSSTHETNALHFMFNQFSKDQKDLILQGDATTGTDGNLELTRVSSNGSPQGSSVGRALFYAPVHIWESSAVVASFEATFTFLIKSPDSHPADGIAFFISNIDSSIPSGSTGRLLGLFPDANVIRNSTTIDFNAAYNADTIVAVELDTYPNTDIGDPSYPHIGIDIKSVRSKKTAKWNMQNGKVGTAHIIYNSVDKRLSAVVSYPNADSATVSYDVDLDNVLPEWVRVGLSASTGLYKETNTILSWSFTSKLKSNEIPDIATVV

Albumin (Bos taurus), sequence (P02769 whole entry, looked up): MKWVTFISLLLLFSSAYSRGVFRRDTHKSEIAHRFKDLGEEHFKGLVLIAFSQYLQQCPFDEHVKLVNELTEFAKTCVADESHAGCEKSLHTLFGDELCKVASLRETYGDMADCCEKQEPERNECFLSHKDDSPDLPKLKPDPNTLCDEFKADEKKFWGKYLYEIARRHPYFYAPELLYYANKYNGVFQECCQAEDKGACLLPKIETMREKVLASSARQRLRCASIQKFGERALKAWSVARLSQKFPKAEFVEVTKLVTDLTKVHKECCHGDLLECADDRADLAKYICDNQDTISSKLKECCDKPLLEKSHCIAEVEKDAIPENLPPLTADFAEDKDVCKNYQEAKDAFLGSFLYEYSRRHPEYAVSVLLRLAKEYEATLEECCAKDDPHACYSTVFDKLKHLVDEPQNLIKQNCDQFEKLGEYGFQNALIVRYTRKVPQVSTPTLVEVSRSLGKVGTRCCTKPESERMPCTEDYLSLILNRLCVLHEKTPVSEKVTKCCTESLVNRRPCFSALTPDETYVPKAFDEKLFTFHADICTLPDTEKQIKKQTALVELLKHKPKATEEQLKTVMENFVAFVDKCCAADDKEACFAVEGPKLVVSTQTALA
Left-right determination factor 2 (Homo sapiens), sequence (O00292 whole entry, looked up): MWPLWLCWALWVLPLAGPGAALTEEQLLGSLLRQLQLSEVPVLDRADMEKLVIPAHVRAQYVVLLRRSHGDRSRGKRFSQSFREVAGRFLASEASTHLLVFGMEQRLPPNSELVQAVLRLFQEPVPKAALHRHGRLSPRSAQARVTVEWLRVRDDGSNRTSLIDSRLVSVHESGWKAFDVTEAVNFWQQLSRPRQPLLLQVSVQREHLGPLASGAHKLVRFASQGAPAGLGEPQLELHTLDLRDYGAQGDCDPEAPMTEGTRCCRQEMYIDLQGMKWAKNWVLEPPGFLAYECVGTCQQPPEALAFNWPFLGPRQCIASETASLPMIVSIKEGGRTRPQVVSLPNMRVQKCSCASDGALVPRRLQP

On to `C=CCN(Cc1ccccc1)C(=O)C1N(C(C)(C)CO)C(=O)C2C(C(=O)O)C3C=CC21O3` (stereo not given), for which the composite z-score is -1.71 and -2.2 in experiment [1]; -2.75 and -1.49 in experiment [3]; -0.23 and -0.697 in [4]; 1.19 and 0.132 in experiment [5]; -0.202 and -0.224 in experiment [6]; -0.138 and -0.206 in [7]. The composite z-score was 0.196 and -0.47 in [8]; 0.148 and -1.17 in experiment [9]; -2.89 and -1.25 in [10]; -1.24 and -0.826 in experiment [11]; -0.358 and -0.475 in experiment [13]; -0.126 and -0.0956 in experiment [14]. For the same molecule, the composite z-score in experiment [15] is 0.47 and 0.296; in experiment [16] it was -0.0142 and -0.798; in experiment [17], -0.587 and -0.987; in [18], -1.6 and -1.66; in experiment [19], -2.74 and -1.88; in [20], -2.4 and -2.33. Besides, the z-score in [2] was -1.39 and 0.81. Further, the composite Z-score in experiment [12] is -0.498 (inactive) and -0.61 (inactive).
`C=CCN(C(=O)C1N(c2c(Cl)cccc2CO)C(=O)C2C(C(=O)O)C3C=CC21O3)c1ccc(OC)cc1` (stereo not given): the composite z-score in experiment [1] is -0.716 and -1.82; in experiment [3] it was -2.79 and -1.79; in [4], -0.746 and -0.798; in [5], -0.0974 and 0.407; in experiment [6], -0.355 and -0.242; in experiment [7], -0.487 and -0.336. The composite z-score was -0.218 and -0.24 in experiment [8]; -0.809 and -0.822 in experiment [9]; -0.64 and -2.45 in experiment [10]; 0.14 and -0.586 in experiment [11]; -0.786 and -0.515 in experiment [13]; -0.46 and -0.162 in experiment [14]. Further, the composite z-score was 0.376 and -0.184 in [15]; 0.016 and -0.849 in experiment [16]; 0.137 and -0.803 in experiment [17]; -0.608 and -1.33 in experiment [18]; -0.702 and -2.38 in [19]; -0.494 and -1.23 in [20]. Also, the z-score in experiment [2] is -1.14 and -0.0856. The composite Z-score in experiment [12] is -0.172 (inactive) and -0.621 (inactive).
As to `C=C[C@H](OC)[C@@H](O)c1ccc(O)c(F)c1`, the composite z-score is -1.18 and -1.38 in experiment [1]; -2.27 and -2.63 in experiment [3]; -1.27 and -0.866 in experiment [4]; -0.625 and -0.713 in experiment [5]; -0.244 and -0.356 in experiment [6]; -0.262 and -0.282 in [7]. Moreover, the composite z-score was -0.173 and -0.8 in [8]; -0.753 and -1.81 in [9]; -1.36 and -0.191 in [10]; 0.0861 and -0.58 in [11]; -0.592 and -0.454 in experiment [13]; -0.239 and -0.225 in experiment [14]. Also, the composite z-score in [15] is 0.274 and -0.771; in experiment [16] it was -0.541 and -0.37; in experiment [17] it was -0.474 and -0.637; in experiment [18] it was -1.1 and -1.43; in [19], -2.38 and -1.91; in experiment [20] it was -1.97 and -1.23. Further, in experiment [2], the z-score was 0.156 and -0.114. In experiment [12], the composite Z-score is -0.244 (inactive) and 0.209 (inactive).
Consider `CC(C)N1CC=CC23O[C@@H]4C=CCCOC(=O)C4[C@H]2C(=O)N(C(C)CO)[C@@H]3C1=O` (stereo not given in full), for which the composite z-score in experiment [1] is 0.163 and -0.9; in [3] it was -1.4 and -1.42; in [4], -0.302 and -0.271; in experiment [5] it was 0.269 and 0.224; in [6] it was -0.26 and -0.152; in experiment [7] it was -0.138 and 0.0305. The composite z-score was 0.111 and -0.0784 in experiment [8]; 1.62 and 0.0015 in experiment [9]; -0.712 and -1.74 in [10]; -0.579 and 0.131 in experiment [11]; -0.222 and -0.215 in experiment [13]; 0.502 and -0.221 in [14]. Also, the composite z-score was 0.958 and 0.808 in experiment [15]; 1.24 and -0.13 in [16]; 0.866 and -0.361 in experiment [17]; 0.967 and -0.516 in [18]; -2.61 and -1.23 in experiment [19]; 0.0938 and -1.42 in experiment [20]. Also, the z-score in experiment [2] is 0.179 and -0.144. The composite Z-score in experiment [12] is 0.238 (inactive) and 0.848 (inactive).
